Bioassay records from PubChem.
HP1b chromo inh: blocks HP1-beta chromodomain binding to methylated histone tails; P83916; AlphaScreen HP1-beta / biotin-H3K9me3 peptide binding; Potency, µM (highest dose often 114 µM), without a hit: at the top dose activity change, negative = inhibition, actives largely listed as inhibitors; 390,000 compounds, 0.56% hits; AID 540317; also: nearly all actives have a fitted effect of over 70% in size
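Compound inhibition of the preformed complex between 50 nM HP1-beta and 50 nM biotinylated H3K9me3 peptide was read by AlphaScreen. Buffer was PBS pH 7.4 with 0.01% Tween-20. Incubations ran 30 min at room temperature, with 10 ug/mL donor/acceptor beads.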
L3MBTL1 inh: inhibitors of human L3MBTL1. Q9Y468. AlphaScreen L3MBTL1–H3K9me1 peptide binding. Potency, µM (series often up to 57.1 µM), without a hit: at the top dose activity, negative = inhibition, actives largely listed as inhibitors. 230,000 compounds, 0.66% hits; also: % is scaled to controls: 0 for no effect and ±100 for the full control effect; nearly all actives have a fitted effect of over 60% in size
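L3MBTL1 50 nM + b-AHA-H3(1-15)K9me1 75 nM, 30 min RT; compound added, 30 min RT; streptavidin donor/Ni-chelate acceptor beads 10 ug/mL each final, 30 min RT dark; AlphaScreen read.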
Sfp inh: blocks B. subtilis Sfp PPTase activity | Q9F4F7 | Biochemical Sfp PPTase activity, qHTS | Potency, µM, for inactives: largest response in the series, negative = inhibition, hits mostly inhibitors | 310,000 compounds, 3.5% hits | AID 1490;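 also: the enzyme is Sfp with the accession as filed and its product quenches rhodamine fluorescence; 0% = enzyme reaction without inhibitor and -100% = no enzyme wells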
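Buffer: 50 mM Hepes-Na pH 7.6, 10 mM MgCl2, 0.01% Nonidet P-40, 0.01% BSA. Enzyme 15 nM, pre-exposed to compound 15 min; substrates then added and fluorescence change tracked over 30 min.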
G9a inh: inhibitors of human histone lysine methyltransferase G9a | Q96KQ7 | 350,000 compounds, 8.8% hits | G9a H3K9 monomethylation, AlphaScreen, 2 h | Potency, µM (series often up to 102 µM), for the others: at the highest dose activity, negative = inhibition, actives largely listed as inhibitors; also: % is scaled to controls: 0 for no effect and ±100 for the full control effect; nearly all actives have a fitted effect of over 75% in size
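Using a bead-based AlphaScreen, monomethylated H3K9 product from 2 h room-temperature reactions (G9a 20 nM, peptide 500 nM, SAM 20 uM) was detected with 0.5 ug/mL rabbit anti-H3K9me1 antibody.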
BAZ2B inh: blocks human BAZ2B; Q9UIF8; AlphaScreen BAZ2B-H3K14Ac peptide displacement; Potency, µM (doses to about 114 µM), inactives show at the top dose activity change, negative = inhibition, most hits filed as inhibitors; 360,000 compounds, 4.4% hits; AID 504333; also: % is scaled to controls: 0 for no effect and ±100 for the full control effect; nearly all actives have a fitted effect of over 60% in size
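Protein-peptide AlphaScreen: BAZ2B 50 nM, b-H3K14Ac 50 nM, 1x PBS pH 7.4 + 0.01% Tween-20. Preincubation 30 min RT; cpd 30 min RT (top 110 uM); beads 20 min RT, light-protected.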
JMJD2A Tudor: inhibitors of human JMJD2A Tudor domain | O75164 | AlphaScreen JMJD2A-Tudor / H3K4me3 peptide binding | Potency, µM (doses to about 114 µM), without a hit: at the top dose activity change, negative = inhibition, actives largely listed as inhibitors | 390,000 compounds, 4.4% hits | AID 504339; also: % is scaled to controls: 0 for no effect and ±100 for the full control effect; nearly all actives have a fitted effect of over 50% in size
Numbers without * were called inactive; [ ] = dose if it differs, or a comment. Rows were chosen to be rich in hits. Some 12% of all compounds tested hit in one or more screens of this group. Calls follow the shape of the dose curve; as a rule, active = well fitted curve in the direction sought with a large enough effect; inconclusive = small, poorly fitted or top-dose-only effect, or another doubt; inactive = no such curve, though single readings can be large; an effect the other way counts as inactive or inconclusive. Potency is read from the fitted curve at half-maximal effect.

Results for Cn1c(Cc2ccccc2)nnc1SCC(=O)N1CCCCC1 ?
HP1b chromo inh: 27%; L3MBTL1 inh: 10%; Sfp inh: 7%; G9a inh: 1%[59 µM]; BAZ2B inh: 4%; JMJD2A Tudor: -12%

Results for COc1ccc(-c2cn3nc(N4CCC(C(=O)Nc5ccc(C)cc5)CC4)sc3n2)cc1 ?
HP1b chromo inh: 21%; G9a inh: -31%[59 µM]; BAZ2B inh: 1%; JMJD2A Tudor: -3%

How did Cc1cc(C2CCCCC2)n(O)c(=O)c1 do in these assays?
HP1b chromo inh: 25%; L3MBTL1 inh: -28%; Sfp inh: 5%; G9a inh: 5%[59 µM]; BAZ2B inh: 79µM*; JMJD2A Tudor: inconclusive

How did CC1=NN(c2ccccc2)C(=O)/C1=C\c1c(C)[nH]n(-c2ccccc2)c1=O do in these assays?
HP1b chromo inh: -10%; L3MBTL1 inh: -15%; Sfp inh: 5%; G9a inh: inconclusive; BAZ2B inh: -35%; JMJD2A Tudor: inconclusive

What do the screens show for `N#CCSc1n[nH]c2nc3c(c(=O)n12)C1(CCCC1)Cc1ccccc1-3`?
HP1b chromo inh: 54%; L3MBTL1 inh: -8%; Sfp inh: 89µM*; G9a inh: inconclusive; JMJD2A Tudor: -8%

Results for COC(=O)c1ccc2[nH]c3c(c2c1)CC(C)CC3 (configuration not stated) ?
HP1b chromo inh: -15%; Sfp inh: -1%; BAZ2B inh: 25µM*; JMJD2A Tudor: inconclusive

Results for CN1CCN(/N=C/c2c3ccccc3c(Cl)c3ccccc23)CC1 ?
HP1b chromo inh: inconclusive; L3MBTL1 inh: inconclusive; Sfp inh: -20%; G9a inh: 35µM*; BAZ2B inh: 20µM*; JMJD2A Tudor: 40µM*

What do the screens show for `CCOC(=O)C(C)Sc1ccc2nnc(-c3ccc(F)cc3)n2n1` (configuration not stated)?
HP1b chromo inh: 40%; L3MBTL1 inh: 4%; Sfp inh: inconclusive; G9a inh: 7.9µM*; BAZ2B inh: 0%; JMJD2A Tudor: -6%

What do the screens show for `CC1Cc2cc(S(=O)(=O)CCC(=O)Nc3ccc(OC(F)(F)F)cc3)ccc2N1C(=O)C1CC1` (configuration not stated)?
HP1b chromo inh: 27%; G9a inh: 7%[59 µM]; BAZ2B inh: -11%; JMJD2A Tudor: 0%

How did Cc1nn2c(C)c(C(=O)NCc3cccc(Br)c3)cnc2c1-c1ccccc1 do in these assays?
HP1b chromo inh: 25%; G9a inh: 17%[59 µM]; BAZ2B inh: 0%; JMJD2A Tudor: -9%

Results for COc1cccc(CNS(=O)(=O)c2ccc3c(c2)C(C(C)C)C(=O)N3)c1 (configuration not stated) ?
HP1b chromo inh: 25%; G9a inh: -17%[59 µM]; BAZ2B inh: -3%[57.1 µM]; JMJD2A Tudor: -18%

How did O=C(O)Cc1sc(Nc2ccccc2)nc1-c1ccc(Cl)cc1 do in these assays?
HP1b chromo inh: inconclusive; L3MBTL1 inh: 9%; Sfp inh: inconclusive; G9a inh: 18µM*; BAZ2B inh: -28%; JMJD2A Tudor: 45µM*

What do the screens show for `CCn1cc2nc(SCC(=O)Nc3cc(OC)ccc3OC)n(Cc3ccc(Cl)cc3)c(=O)c2n1`?
HP1b chromo inh: 9%; G9a inh: -41%[59 µM]; BAZ2B inh: -12%; JMJD2A Tudor: -26%

How did CCCCCn1c(=S)[nH]c2ncccc2c1=O do in these assays?
HP1b chromo inh: 39%; L3MBTL1 inh: 6%; Sfp inh: 17%; G9a inh: 20%[2.33 µM]; BAZ2B inh: 10%; JMJD2A Tudor: -6%

How did CCOc1ccc(Nc2ccc(N)c(S(=O)(=O)O)c2)cc1 do in these assays?
HP1b chromo inh: 50µM*; JMJD2A Tudor: 56µM*

How did Cc1ccc(Nc2nc(-c3sc(N)nc3C)cs2)cc1 do in these assays?
HP1b chromo inh: inconclusive; L3MBTL1 inh: -9%; Sfp inh: inconclusive; BAZ2B inh: 40µM*; JMJD2A Tudor: 50µM*

How did O=C(NCCCN1CCCC1=O)c1ccc2c(c1)ncn2C1CCCCC1 do in these assays?
HP1b chromo inh: 36%; L3MBTL1 inh: 3%; Sfp inh: 10%; G9a inh: -9%; BAZ2B inh: -2%; JMJD2A Tudor: -3%

What do the screens show for `NC(=O)c1sc2nc(-c3cccs3)ccc2c1N`?
HP1b chromo inh: 45%; Sfp inh: -13%; G9a inh: 35µM*; BAZ2B inh: -21%; JMJD2A Tudor: -1%

What do the screens show for `COc1ccc(CCN2C(=O)CN(C3CCC(C)CC3)C(=O)C2c2ccc(OC(C)C)c(OC)c2)cc1OC` (configuration not stated)?
HP1b chromo inh: 33%; G9a inh: -25%[59 µM]; BAZ2B inh: -18%; JMJD2A Tudor: -27%

What do the screens show for `CCOc1ccccc1/C=N/n1c(C2CCCCC2)n[nH]c1=S`?
HP1b chromo inh: -7%; Sfp inh: -26%; G9a inh: 14µM*; BAZ2B inh: -30%; JMJD2A Tudor: inconclusive

Results for CC(C)Oc1ccc(C(CCN)C2CCCCC2)cc1 (configuration not stated) ?
HP1b chromo inh: 79µM*; Sfp inh: inconclusive; G9a inh: 16µM*; BAZ2B inh: 50µM*; JMJD2A Tudor: 22µM*

Results for COc1ccc(N(C(=O)c2snc(C(N)=O)c2N)C(C(=O)NCc2ccccc2)c2ccc(O)cc2)cc1 (configuration not stated) ?
HP1b chromo inh: 5%; Sfp inh: 1%; G9a inh: -1%; BAZ2B inh: -6%; JMJD2A Tudor: -24%

What do the screens show for `Cc1cc(C(=O)COc2nncc3ccccc23)c(C)n1C`?
HP1b chromo inh: -2%; L3MBTL1 inh: -3%; Sfp inh: 12%; G9a inh: 79µM*; BAZ2B inh: -8%; JMJD2A Tudor: -10%

What do the screens show for `COc1ccc(C(=O)CSc2nnc(-c3ccccn3)n2Cc2ccco2)cc1`?
HP1b chromo inh: 13%; L3MBTL1 inh: -10%; Sfp inh: inconclusive; G9a inh: inconclusive; BAZ2B inh: inconclusive; JMJD2A Tudor: inconclusive

How did COC(=O)c1ccc(NC(=O)c2c(NCc3cccc(F)c3)sc3c2CCCC3)cc1 do in these assays?
HP1b chromo inh: -12%; G9a inh: inconclusive; BAZ2B inh: -35%; JMJD2A Tudor: inconclusive

Results for Cc1cc(C)cc(NC(=O)Cn2nnc(C(=O)NCc3ccc(F)cc3)c2N)c1 ?
HP1b chromo inh: 3%; Sfp inh: -17%; G9a inh: 0%[59 µM]; BAZ2B inh: -14%; JMJD2A Tudor: 10µM*

How did COc1cccc(-c2cc3c(-n4cccc4)ncnc3o2)c1 do in these assays?
HP1b chromo inh: 54%; L3MBTL1 inh: -1%; Sfp inh: 22µM*; G9a inh: 14%[59 µM]; BAZ2B inh: -7%; JMJD2A Tudor: 8%
